From PubChem BioAssay AID431 (Sanford-Burnham Center for Chemical Genomics, 2006)
The whole screen tested about 63,000 compounds, of which about 1,100 (1.7%) were called active. Many of the other results were omitted from the sample, so actives are more common in it than they were. Measured potencies and affinities stand elsewhere. Values without a mark were called inactive.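 The calls were made as follows: active = compounds whose percent cytotoxicity in the single-dose primary screen, scaled between solvent and toxic-drug controls, exceeds 50; inactive = the rest.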

Experiment: cytotoxicity in KRAS-transformed pancreatic duct cells, primary screen, cell-based, fluorescence, HTS (AID 431);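 also: 0% = DMSO solvent wells and 100% = doxorubicin-treated wells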
Settings: HPDE-C7K KRASV12 cells, Alamar Blue viability, 48 h; at 10 µM; active compounds read high

SMILES | cytotoxicity
CCOC(=O)c1[nH]c(C)c(C(=O)OCC)c1C | -10%
COc1ccc(CN(CCCN2CCOCC2)C(=O)Nc2ccccc2)cc1OC | 13.2%
Cc1ccc(OCCn2c(C)c(/C=N/n3cnnc3)c3ccccc32)cc1 | 41.7%
Cc1ccc(C)c(S(=O)(=O)C(C#N)c2nc3ccccc3nc2N2CCOCC2)c1 (centres undefined) | -1.1%
CCOC(=O)c1c(C)oc2ccc(NS(=O)(=O)c3ccc4c5c(cccc35)C(=O)N4)cc12 | 69.9% (active)
COc1cc(C2C(C#N)=C(N)Oc3cc(C)oc(=O)c32)cc2c1OCO2 (centres undefined) | -4.3%
c1ccc(CN2CCN(c3ncnc4c3[nH]c3ccccc34)CC2)cc1 | 119% (active)
O=C(Nc1ccccc1C(=O)N1CCCCCC1)c1cccc(S(=O)(=O)N2CCOCC2)c1 | 6.4%
CCOC(=O)c1cc(C)n(CCc2ccccc2)c1C | 0.4%
COc1ccc(-c2cc(C(F)(F)F)nc(N3CCCCC3)n2)cc1OC | -2.6%
C=CCn1c(NC(=O)c2ccccc2Cl)c(C#N)c2nc3ccccc3nc21 | 7.7%
CCCOC(=O)Nc1ccc(S(=O)(=O)Nn2cnnc2)cc1 | 5.7%
CC(C)OCC(O)CN (centres undefined) | -11.2%
COc1cc(C2C3C(=O)N(c4ccc(F)cc4)C(=O)C3ON2c2ccccc2)ccc1O (centres undefined) | -1.5%
O=c1cc(-c2ccccc2)[nH]c2ccccc12 | 46.8%
CC(C)Sc1ncnc2c1oc1ccccc12 | -7.4%
Cc1ccc(Cl)cc1N1CCN(C(=O)c2cc3c(=O)n(C)c4ccccc4c3n2C)CC1 | 38.6%
CCCCN(C)S(=O)(=O)c1ccc(C(=O)Nc2nnc(-c3cccs3)o2)cc1 | 32.1%
Cc1n[nH]c(C)c1S(=O)(=O)N1CCN(c2ccccn2)CC1 | 7.4%
CCOc1ccc(-c2n[nH]c(C)c2Oc2ccc(OC)cc2)c(O)c1 | 16%
O=C(Nc1nc2c(s1)C(=O)CCC2)c1ccccc1 | -6.7%
CCOC(=O)c1c(NC(=O)CSc2nnc(CNc3ccc(F)cc3)o2)sc(C)c1C | -12.6%

SMILES | cytotoxicity
CCOC(=O)CCc1c(C)n(CC)c2ncnn2c1=O | 2.5%
Cc1cc(Nc2ccccc2)nc(-c2ccccc2O)n1 | 1.4%
CCc1c(C)nc(Nc2nc(C)c3cc(OC)ccc3n2)[nH]c1=O | 49.1%
COC(=O)c1ccccc1NC(=O)c1ccc(COc2ccccc2)o1 | 10.5%
Cc1ccc(C)c(Cn2c(=O)n(CCCC(=O)NCc3ccco3)c(=O)c3ccccc32)c1 | 56.3% (active)
O=C(NCc1ccc2c(c1)OCO2)c1cnc2n(c1=O)CCS2 | 11.4%
C/C(N)=C(/C#N)C(=O)CSc1nc2cc(Cl)ccc2s1 | 12%
COc1ccc(Oc2c(C)oc3cc(OC(=O)N4CCOCC4)ccc3c2=O)cc1 | -5%
O=C(Nc1cc(Cl)ccc1O)c1cc2n(n1)C(C(F)(F)F)CC(c1ccc3c(c1)OCO3)N2 (centres undefined) | -19.1%
COc1ccc(C2c3c(-c4cc(Cl)c(C)cc4O)n[nH]c3C(=O)N2Cc2cccnc2)cc1OC (centres undefined) | 14.2%
CC1CC(C)CN(S(=O)(=O)c2ccc(C(=O)Nc3nnc(-c4cccs4)o3)cc2)C1 (centres undefined) | 56.6% (active)
CC(C)c1nc(SCc2ccccn2)c2c(=O)n(C)c(=O)n(C)c2n1 | 1.9%
CC(CC(=O)O)CC1=NS(=O)(=O)c2ccccc2N1 (centres undefined) | -8.6%
CCOC(=O)c1c(C)n(CC(O)c2ccccc2)c2ccc(O)cc12 (centres undefined) | -7.5%
COc1ccc(/C=N/n2cnnc2SCc2ccccc2)cc1 | 5.9%
C=CCn1c2ccccc2c2nnc(SCCCn3c(=O)[nH]c4ccccc43)nc21 | 68.6% (active)
O=C(C(Cc1ccccc1)n1cccc1)N1CCc2ccccc21 (centres undefined) | -1.9%
Cc1c(NC(=O)COC(=O)c2cc3c4ccccc4n(C)c3s2)c(=O)n(-c2ccccc2)n1C | 19.8%
CCc1cccc(CC)c1N(COC)C(=O)Cn1c(CO)nc2ccccc21 | -6.1%
COc1ccccc1-c1cc(C(F)(F)F)nc(N2CCOCC2)n1 | -4.5%
COC(=O)CSc1nnc(-c2ccccc2OC)o1 | -18.2%
O=C1c2oc3ccc(F)cc3c(=O)c2C(c2ccc(F)cc2)N1CCCN1CCOCC1 (centres undefined) | -15.7%

SMILES | cytotoxicity
Fc1ccc(Br)cc1C1C=C(c2cccnc2)Nc2ncnn21 (centres undefined) | 10.9%
Cc1nn(-c2ccccc2)c2nc(N)c(C#N)c(-c3ccc(F)cc3)c12 | 10.8%
O=c1c(C=NCCCn2ccnc2)c(-c2ccccc2)[nH]n1-c1nc2ccccc2s1 | 63.3% (active)
COc1ccc(N(CC(=O)Nc2cc(Cl)ccc2OC)S(=O)(=O)c2c(C)noc2C)cc1 | 77.1% (active)
COc1cccc(C(=O)N(Cc2cc3cc(C)ccc3[nH]c2=O)CC2CCCO2)c1 (centres undefined) | -14.2%
Cc1ccc(C)c(Oc2nnnn2-c2ccccc2)c1 | -2.3%
Clc1ccc(OCc2nc(-c3ccccn3)n[nH]2)cc1 | 47.8%
Cc1ccc2cc3c(N)c(C(=O)N4CCOCC4)sc3nc2c1 | -10.3%
O=C1C(=O)N(CCOCCO)C(c2ccccn2)/C1=C(\O)c1ccccc1 (centres undefined) | -29.5%
O=C(O)c1ccccc1C(=O)N1CCN(c2cccc(Cl)c2)CC1 | 0.5%
O=[n+]1cc(-c2ccc(F)cc2)n([O-])c2c1CCC2 | -13.4%
Cc1ccc2c(c1)-c1ccccc1S(=O)(=O)N2 | 11.5%
COc1ccccc1C1CC(=O)Nc2cc3c(cc21)OCCO3 (centres undefined) | 63.8% (active)
Cc1nc(NC(=O)c2ccccc2)sc1-c1csc(NCc2ccco2)n1 | 73.6% (active)
CCOc1ccc(NC(=O)Nc2ccc3nccnc3c2)cc1 | 8.3%
O=C(OCCCc1ccncc1)c1ccc(S(=O)(=O)N2CCOCC2)cc1 | -10.8%
COC(=O)COc1ccc(S(=O)(=O)NCCC2=CCCCC2)cc1C | -19.8%
CCc1nc(N2CCCC2)c(C#N)c2c1CCCC2 | -11.1%
CCc1ccc(C2CC(=O)N3CN(c4ccccc4)CSC3=C2C#N)cc1 (centres undefined) | 2.4%
COCCNC(=O)C(c1ccc(C)o1)N(C(=O)c1snc(C(N)=O)c1N)c1cccc(C)c1 (centres undefined) | -12.1%
